# Only some compounds are listed: those with a hit (about 2.9% of all), similar ones and a draw of the others.
# a7 integrin act: qHTS for Activators of Integrin-Mediated Alleviation for Muscular Dystrophy; 350,000 tested, 0.064% active; alpha7betagal myoblasts, beta-gal FDG fluorescence, 48 h; AID 624291, 2012; Potency, µM (top dose mostly 38.3 µM), inactives show top-dose activation, actives largely listed as activators; active = well fitted activation curve with a large enough effect; inconclusive = small, poorly fitted or top-dose-only effect; inactive = no such curve, though single readings can be large or run the other way;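 note: potency is the fitted concentration of half-maximal effect; 100% = response of the positive control SU9516; nearly all actives have a fitted effect of over 60% in size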
#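 alpha7betagal+/- myoblasts (passage 13, 250/well) treated 48 h at 37C with compounds at 1:260 dilution of DMSO stock. Lysed, then beta-galactosidase activity read as FDG fluorescence (ex 480/em 540) after 30 min, with pre-read for autofluorescence.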
# DRD3 antagonist: qHTS of D3 Dopamine Receptor Antagonist: qHTS; D(3) dopamine receptor (Homo sapiens), P35462; D3R cells, DiscoveRx beta-arrestin luminescence, antagonist mode; hits give low values; max response, negative = inhibition, %; 360,000 tested, 2.5% active; in the data active = max response below about -50%; inconclusive = no clear call, values can overlap the other calls; note: % is set by controls: 0 for no effect and ±100 for the full control effect
# Target sequence (P35462 whole entry, looked up): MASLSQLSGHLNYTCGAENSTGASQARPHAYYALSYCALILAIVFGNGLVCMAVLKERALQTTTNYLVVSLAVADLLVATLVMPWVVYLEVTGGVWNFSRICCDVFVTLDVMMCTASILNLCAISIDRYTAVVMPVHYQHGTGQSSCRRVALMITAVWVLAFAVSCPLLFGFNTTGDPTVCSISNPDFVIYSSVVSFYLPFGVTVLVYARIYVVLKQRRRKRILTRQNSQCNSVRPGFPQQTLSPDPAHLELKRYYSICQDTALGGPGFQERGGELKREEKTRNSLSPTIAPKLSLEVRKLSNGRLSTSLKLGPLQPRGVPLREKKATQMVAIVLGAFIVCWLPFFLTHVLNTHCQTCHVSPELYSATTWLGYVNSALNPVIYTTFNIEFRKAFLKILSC
#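 Cells plated overnight at 1500 cells/well, then exposed to library compounds with dopamine controls for 90 minutes at 37 degrees C. DiscoveRx reagent added for 30–60 minutes at room temperature; luminescence read, quantitative HTS format.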
# DRD3 agonist: qHTS of D3 Dopamine Receptor Agonist: qHTS. D(3) dopamine receptor (Homo sapiens), P35462. D3R DiscoveRx beta-arrestin cells, luminescence, 90 min. max activation, %. 410,000 tested, 0.58% active. AID 652048, 2013; in the data active = max activation above about 30%; note: 0% is about no effect
#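 Agonist-mode cell screen: cells plated at 1500/well and incubated overnight at 37 °C, then exposed to library compounds for 90 min at 37 °C. Detection reagent was added for 30–60 min at room temperature, and luminescence was read.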
# * = called active by the depositor; ? = inconclusive; . = not tested or not shown.
SMILES,a7 integrin act,DRD3 antagonist,DRD3 agonist
COc1ccc(-n2cnnc2SCc2cnc(-c3ccccc3)s2)cc1,-10%,-56*,-5
CCCCC(=O)N(C)c1c(CC)nc2c(OCC(N)=O)cccn12,.,10,7
COc1ccc(CN2C(=O)C(Cc3ccccc3)Nc3ncnc(N4CCN(c5ccccc5)CC4)c32)cc1 (stereo unspecified),-10%,-111*,-47
Cc1ccc2c(c1)N(CC(=O)N1CCCCCC1)C(=O)c1cccnc1O2,-32%,12,0
NC(=O)CC(NC(=O)Cc1cccc2ccccc12)c1ccc(NC2CC3CCC2C3)c([N+](=O)[O-])c1 (stereo unspecified),7%,-65*,-23
CCCCOC(=O)c1ccc(NC(=O)/C(C#N)=C/c2ccc(-c3ccccc3)o2)cc1,.,.,0
CNc1ccc(C=C2C=Cc3ccccc32)cc1,-21%,-25,-1
Cc1ccccc1CNC(=O)CCCC(=O)n1nc(C)c2ccccc21,15%,6,0
CCn1c(=O)c(C(=O)NCCN2CCCCC2)c(O)c2ccccc21,-13%,-93*,-12
O=[N+]([O-])c1cc(S(=O)(=O)Nc2ccccc2)ccc1N1CCN(c2ccccc2)CC1,-10%,?,-7
CCCCN(Cc1ccccc1)C1CCN(Cc2ccccc2)CC1,-40%,-76*,-23
Cc1ccc(CNC(=O)CSc2c3c(nc4ccc(Cl)cc24)CCCC3)cc1,.,.,27
CCC(C#CCN1CCOCC1)(CC)OCCC#N,25%,-3,-15
COCCN(C(=O)COC(=O)c1cnc(C)cn1)c1c(N)n(Cc2ccccc2)c(=O)[nH]c1=O,11%,-77*,-13
Cc1nc(N2CCN(C)CC2)c2c3c(sc2n1)CCCC3,4%,?,-17
CSCCC(C(=O)Nc1c(C)cccc1C)N1CCN(C/C=C/c2ccccc2)CC1 (stereo unspecified),.,-81*,-12
N#Cc1c(NC(=O)Cn2cnc3ccccc3c2=O)oc(-c2ccccc2)c1-c1ccccc1,7%,-61*,5
c1ccc(-c2cnc(SCCN3CCOCC3)n2CC2CCCO2)cc1 (stereo unspecified),-32%,-57*,-2
CC(C)CCn1nnnc1C(c1ccccc1)N1CCC(C(N)=O)CC1 (stereo unspecified),-24%,13,4
O=C(O)[C@@H]1[C@H]2C[C@H]3c4[nH]c5ccccc5c4CCN3C[C@@H]2CC[C@@H]1O,.,-61*,-71
COc1ccc(C(=O)NC2CCN(C(=S)NCc3ccco3)CC2)cc1,-16%,3,-4
CCOc1ccc(OCCSc2nc3ccccc3[nH]2)cc1,-44%,-13,2
Fc1ccc(-n2cc(-c3ccccc3)c3c(N4CCOCC4)ncnc32)cc1,14%,?,-11
Brc1ccc(-c2csc(N/N=C/c3ccco3)n2)cc1,12%,36,30*
Cc1ccccc1OCc1n[nH]c(=S)n1-c1cccc(Cl)c1,-18%,-5,-3
SMILES,a7 integrin act,DRD3 antagonist,DRD3 agonist
Cc1cccc(OCCN2CCOCC2)c1C,-16%,-5,54*
CNCCC=C1c2ccccc2C=Cc2ccccc21,.,-77*,-81
Cc1ccc(F)cc1-c1cc(C(=O)NCc2cc(C(F)(F)F)cc(C(F)(F)F)c2)[nH]n1,.,-70*,-13
CCC1Nc2ncnc(N3CCc4ccccc4C3)c2N(Cc2ccc(Br)cc2)C1=O (stereo unspecified),.,-84*,-23
Cc1sc2ncnc(N3CCC(C(=O)NNC(=O)COc4ccc(Cl)cc4)CC3)c2c1C,9%,49,6
CCCCOc1ccc(CNC(=O)NS(=O)(=O)c2ccc(OCC(C)C)cc2)cc1,-11%,-3,-2
c1ccc(COc2ccc(CN3CCN(c4ccccn4)CC3)cc2)cc1,12%,-16,51*
CC(=O)/C(=N\Nc1cccc(Cl)c1)Sc1cccc2cccnc12,-12%,3,6
O=C1C=C(c2ccc(CO)cc2)C[C@@H](c2ccc3c(c2)OCO3)C1,-16%,-51*,-27
COc1ccc(NC(=O)CSCc2cc(=O)c3cc(C)ccc3[nH]2)cc1,.,.,4
CC1S/C(=N/N=C/c2ccco2)NC1=O (stereo unspecified),28%,-10,-4
Cc1ccc(CN2C(=O)C(CC(C)C)Nc3ncnc(N4CCOCC4)c32)cc1 (stereo unspecified),-9%,0,1
COc1cc(C=C2C(=O)c3ccccc3C2=O)ccc1O,21%,-77*,8
O=C1C2CCCCN2C(=O)N1CCCCN1CCN(c2cccc(Br)c2)CC1 (stereo unspecified),10%,-80*,-4
CCn1c(SCC(=O)N2CCCCC2)nc2c([nH]c3ccccc32)c1=O,-13%,-8,-2
CCCCc1nnc(SCc2cc(=O)c3cc(F)ccc3[nH]2)n1C,.,.,4
COc1ccc(NC(=O)Nc2cccc(-c3cn4cccnc4n3)c2)cc1,.,.,2
COc1cc(-c2nnn(Cc3ccccc3C)n2)cc(OC)c1OC,1%,1,-2
CC1(C)CC[C@]2(C(=O)O[C@@H]3O[C@H](CO)[C@@H](O)[C@H](O)[C@H]3O)CC[C@]3(C)C(=CCC4[C@@]5(C)CC[C@H](O[C@@H]6O[C@H](C(=O)O)[C@@H](O[C@H]7OC[C@@H](O)[C@@H](O)[C@@H]7O)[C@H](O)[C@H]6O)C(C)(C)C5CC[C@]43C)[C@@H]2C1 (stereo partly specified),3%,21,1
CCc1ccccc1NC(=O)C1CC(c2ccc(OC)cc2)=NO1 (stereo unspecified),?,-1,-1
COc1cccc(CNC(=O)c2cc(C)nc3c2c(C)nn3-c2ccc(C)cc2)c1,.,.,37*
CCCOc1ccc(CSc2nc3ccccc3[nH]2)cc1,-43%,-65*,11
c1ccc(COc2cccc(-c3cc4nc(NCCN5CCOCC5)ccn4n3)c2)cc1,.,21,7
C#CCOCCOCCOCCNc1nc(N2CCN(C(=O)[C@H](C)n3cc(CCC(=O)O)nn3)CC2)nc(N2CCN(C(=O)[C@H](C)n3cc(CCC(=O)O)nn3)CC2)n1,0%,-2,16
Cc1nnc(SCC(=O)N2CCCCCC2)n(N)c1=O,-40%,4,-3
CCOC(=O)N1CCN(C(=O)c2ccc(Cn3c(=S)[nH]c4cc(OCC)c(OCC)cc4c3=O)cc2)CC1,-20%,99,21
O=C(CN1CCOCC1)Nc1cc(C(F)(F)F)ccc1Cl,13%,17,3
CN(c1ccc(C(=O)N2CCOCC2)cc1[N+](=O)[O-])C1CCCCC1,-9%,-60*,1

# High-throughput results (PubChem BioAssay)
